From PubChem BioAssay
The source made the active and inactive calls.

Test: PSAC antagonists in infected red cells, primary screen, cell-based, P. falciparum Indochina, OD700, 18 h (AID 1157)
Settings: P. falciparum Indochina infected erythrocytes, osmotic lysis OD700, 18 h; higher = more signal, called active from +8 up or from −8 down

| Structure (SMILES) | z-score |
| --- | --- |
| O=C1c2ccccc2[C@](Cc2ccccc2I)(C(=O)NCCN2CCOCC2)[C@H](c2ccc(CO)cc2)N1Cc1ccccc1Cl | 0.818 (inactive) |
| O=C(N1CCCCC1)[C@]1(Cc2ccccc2)N=C(c2ccc(OCCCO)cc2)O[C@@H]1c1ccccc1 | 1.28 (inactive) |
| CC(=O)NCCCC[C@@H]1NC(=O)[C@H]2C[C@@H](C(=O)NCCCCCCNC(=O)CS)[C@@H](c3ccc(O)cc3)N2C1=O | 0.301 (inactive) |
| O=C(CS)NCCCCCCNC(=O)[C@@H]1C[C@@H]2C(=O)NCC(=O)N2[C@@H]1c1cccc(OCCO)c1 | 0.104 (inactive) |
| CC[C@@H]1C=C(C(=O)O)[C@H](c2ccc(Br)cc2)N1S(=O)(=O)c1ccc(C)cc1 | 0.658 (inactive) |
| CCOC(=O)C[C@H]1[C@H](OC(=O)c2ccccc2-c2ccccc2)[C@@H](NC(=O)CC(C)C)c2cc(OCCCO)ccc2N1C(=O)Cc1ccc(OC)cc1 | 0.207 (inactive) |
| CCCC[C@@H]1C[C@H]1[C@@H](NC(=O)c1cccs1)c1ccc(-c2ccccc2)cc1 | 0.668 (inactive) |
| COc1ccc(-c2cc3c(c(-c4ccc(Oc5ccccc5)cc4)n2)[Si](C(C)C)(C(C)C)OC3)cn1 | 0.85 (inactive) |
| CC(C)C(=C=CC[C@@H](O)c1ccc(OCCO)cc1)C[C@@H](O)COCc1ccccc1 | -0.46 (inactive) |

Test: modulators of S6 phosphorylation in cells, primary screen, cell-based, A549, cytoblot, luminescence, serum-stimulated (AID 1158);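 also: serum-stimulated A549 lung adenocarcinoma cells; signal is phosphorylated S6 detected by cytoblot immunostaining with HRP secondary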
Settings: A549 phospho-S6 cytoblot, 5 h, higher = more signal

| Structure (SMILES) | z-score |
| --- | --- |
| CCC(CC)C(O)C1C=CC2C(=O)NC(=O)C2N1Nc1ccc(Cl)cc1Cl (centres undefined) | -1.5 |
| C=C(CCCC)/C(=C/C[C@@H](OC(=O)c1ccncc1)c1ccc(OCCO)cc1)c1cc(C(=O)OC)ccc1OC | 0.377 |
| CO[C@H]1O[C@H](CO)[C@@H](OC(=O)Nc2cccc(F)c2)[C@H](OC(=O)Nc2ccccc2)[C@@H]1OC(=O)Nc1ccccc1 | 0.646 |
| C=C(COC)C(=O)CC[C@@H](OC(C)=O)c1ccc(CO)o1 | -0.142 |
| COC(=O)[C@H](Cc1ccccc1)N1CC2=C[C@@H](C3CC3)n3c(=O)n(C)c(=O)n3[C@H]2[C@@H]1[C@@H](O)Cc1ccccc1 | 0.144 |
| C=C[C@H](CO[Si](CC)(CC)CC)N(Cc1ccc(OC(C)=O)c(OC)c1)S(=O)(=O)c1ccc(Br)cc1 | 0.674 |
| C=CCOC(=O)[C@H]1[C@@H]2C(=O)O[C@@H](c3ccccc3)[C@@H](c3ccccc3)N2[C@@H](c2ccc(OCCOC(=O)[C@H]3C[C@H]4C(=O)N[C@@H](CCCCNC(C)=O)C(=O)N4[C@H]3c3ccc(O)cc3)cc2)[C@]12C(=O)Nc1ccc(I)cc12 | -0.635 |
| CC(C)C(O)C1C=CC2C(=O)NC(=O)C2N1Nc1ccc(Cl)cc1Cl (centres undefined) | -1.23 |
| COc1ccc([Si](C)(C)[C@H]2[C@H](CCO)O[C@@]3(C(=O)N(Cc4ccc(N(C=O)c5ccccc5)cc4)c4ccccc43)[C@@H]2C)cc1 | 0.788 |
| CC(C)C(O)C1C=CC2C(=O)N(c3ccccc3)C(=O)C2N1Nc1ccc([N+](=O)[O-])cc1 (centres undefined) | -0.326 |
| CC(C)C[C@@H]1NC(=O)[C@H](C(C)C)NC(=O)[C@@]23C(=O)N[C@@H](Cc4ccccc4)C2[C@H](C)[C@@]2(C)O[C@H]2C3/C=C/CC/C=C/CNC1=O (some centres undefined) | 0.116 |
| CC1(C)[C@@H]2CC(C(O)C3C=CC4C(=O)N(c5ccccc5)C(=O)C4N3Nc3ccc([N+](=O)[O-])cc3)=C[C@H]1C2 (some centres undefined) | -0.539 |
| COc1ccccc1CN1C(=O)c2ccccc2[C@@]2(Cc3ccccc3N(CC(C)C)C2=O)[C@@H]1c1ccc(CO)cc1 | 0.0317 |
| CC1CC/C=C\[C@H]2OC34C=CCN(C(C)(C)C)C(=O)[C@H]3N(C(C)CO)C(=O)[C@@H]4C2C(=O)O1 (some centres undefined) | 0.021 |
| O=C(NCCO)C1=C[C@H](Oc2ccccc2I)[C@@H](O)[C@H](N(Cc2ccco2)C(=O)Cc2ccccc2)C1 | 0.202 |
| CN(C)CCCC[C@@H]1NC(=O)[C@H]2C[C@@H](C(=O)NCCCCCCN)[C@@H](c3ccc(O)cc3)N2C1=O | -0.24 |
| COC(=O)C(CC#Cc1ccc2c(c1)[C@]1(C(=O)N2)[C@H](c2ccc(OCCO)cc2)N2[C@H](c3ccccc3)[C@H](c3ccccc3)OC(=O)[C@H]2[C@@H]1C(=O)N1CCc2cc(OC)c(OC)cc2C1)C(=O)OC | -0.214 |
| [N-]=[N+]=Nc1ccccc1[C@H]1OC(c2ccc(OCCCO)cc2)=N[C@@]1(CCS(=O)(=O)c1ccccc1)C(N)=O | -0.0187 |

| Structure (SMILES) | z-score |
| --- | --- |
| COC(=O)[C@@]1(Cc2ccc(F)cc2)[C@H]2c3cc(C(=O)N(C)C)n(Cc4ccccc4)c3C[C@H]2CN1C(=O)c1ccccc1 | -0.231 |
| COc1cc(COC(C)=O)ccc1OC(C)=O | 1.29 |
| CN1C(=O)C2C=CC(C(O)C#Cc3ccccc3)N(N3CCCCC3)C2C1=O (centres undefined) | -0.726 |
| NC(=O)NCC#Cc1ccc2c(c1)[C@]1(C(=O)N2)[C@H](C(N)=O)[C@H]2C(=O)O[C@H](c3ccccc3)[C@H](c3ccccc3)N2[C@@H]1c1ccc(O)cc1 | 0.226 |
| CO[C@H]1O[C@H](CO)[C@@H](OC(=O)Nc2ccc(Oc3ccccc3)cc2)[C@H](OC(=O)Nc2ccc3c(c2)OCO3)[C@H]1OC(=O)Nc1ccc2c(c1)OCO2 | 1.2 |
| CC(C)NC(=O)[C@@H]1c2ccccc2C(=O)N(C2Cc3ccccc3C2)[C@H]1c1ccc(CO)cc1 | 0.0063 |
| CCCc1cc2c(n1Cc1cc(F)cc(F)c1)C(C)C1CN(C(=O)c3ccccc3)C(C)(C(=O)OC)C21 (centres undefined) | -0.712 |
| [N-]=[N+]=Nc1ccccc1[C@@H]1OC(c2ccc(OCCCO)cc2)=N[C@]1(CCS(=O)(=O)c1ccccc1)C(N)=O | 0.0742 |
| O=C1c2ccccc2[C@](Cc2ccccc2I)(C(=O)NCCN2CCOCC2)[C@H](c2ccc(CO)cc2)N1Cc1ccccc1Cl | -0.0261 |
| O=C(N1CCCCC1)[C@]1(Cc2ccccc2)N=C(c2ccc(OCCCO)cc2)O[C@@H]1c1ccccc1 | 2.33 |
| CC(=O)NCCCC[C@@H]1NC(=O)[C@H]2C[C@@H](C(=O)NCCCCCCNC(=O)CS)[C@@H](c3ccc(O)cc3)N2C1=O | -0.371 |
| O=C(CS)NCCCCCCNC(=O)[C@@H]1C[C@@H]2C(=O)NCC(=O)N2[C@@H]1c1cccc(OCCO)c1 | 0.59 |
| CC[C@@H]1C=C(C(=O)O)[C@H](c2ccc(Br)cc2)N1S(=O)(=O)c1ccc(C)cc1 | -0.283 |
| CCOC(=O)C[C@H]1[C@H](OC(=O)c2ccccc2-c2ccccc2)[C@@H](NC(=O)CC(C)C)c2cc(OCCCO)ccc2N1C(=O)Cc1ccc(OC)cc1 | 0.633 |
| CCCC[C@@H]1C[C@H]1[C@@H](NC(=O)c1cccs1)c1ccc(-c2ccccc2)cc1 | -0.993 |
| COc1ccc(-c2cc3c(c(-c4ccc(Oc5ccccc5)cc4)n2)[Si](C(C)C)(C(C)C)OC3)cn1 | -0.837 |
| CC(C)C(=C=CC[C@@H](O)c1ccc(OCCO)cc1)C[C@@H](O)COCc1ccccc1 | 4.27 |
